For test [1], the target named is bovine Gamma-Aminobutyric Acid Type A Receptor BDZ, alpha 1 site (GABARa1), GABRA1 (gene 780973) (UniProt P08219). Kind of test: NVS_LGIC_bGABARa1: NovaScreen (NVS) Ligand-Gated Ion Channel Assay for bovine Gamma-Aminobutyric Acid Type A Receptor BDZ, alpha 1 site (GABARa1) (AID 2283321). In a few lines:
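Bovine cortex membrane preparation, benzodiazepine site on GABA-A alpha1; specific radioligand displacement read after 0.75 h by filtration and scintillation. Screen at 25 uM, then singleton titrations up to 50 uM; DMSO baseline.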

The target of test [2] is Sodium channel protein type 1 subunit alpha (Rattus norvegicus) (UniProt P04774). Kind of test: NVS_IC_rNaCh_site2: NovaScreen (NVS) Ion Channel Assay for rat Sodium Channel, Site 2 (NaCh) (AID 2283322).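 Note: hit means loss of radioligand binding signal relative to DMSO so AC50 marks displacement.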 In a few lines:
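Initial duplicate single-point testing at 25 uM, followed by concentration-response runs for actives. Binding of radioligand to rat forebrain membranes quantified after 1 h via filter-based radiodetection.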

Test [3] addresses human Serotonin, 5-Hydroxytryptamine Receptor 3 (5HT3), HTR3A (gene 3359) (UniProt P46098). Kind of test: NVS_LGIC_h5HT3: NovaScreen (NVS) Ligand-Gated Ion Channel Assay for human Serotonin, 5-Hydroxytryptamine Receptor 3 (5HT3) (AID 2283325). In a few lines: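 Initially tested at 25 uM in duplicate, then up to 50 uM in concentration-response for actives, compounds competed with a radioligand for HEK293-derived human 5-HT3 receptor. Bound counts were measured by filtration and scintillation at 1 h; loss of signal versus DMSO.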

Test [4] has as its target Small conductance calcium-activated potassium channel protein 1 (Rattus norvegicus) (UniProt P70606). Kind of test: NVS_IC_rKCaCh: NovaScreen (NVS) Ion Channel Assay for rat Potassium Channel, Ca2+ Act., VI (KCaCh) (AID 2283336). In a few lines:
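Filter-based scintillation counting of radioligand bound to rat forebrain membrane preparations, measured 1 h after compound addition. Primary screen used 25 uM in duplicate, with concentration-response follow-up; signal decrease relative to DMSO marks activity.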

For test [5], the target named is bovine Gamma-Aminobutyric Acid Type A Receptor Agonist (GABAR Agonist), GABRA1 (gene 780973) (UniProt P08219). The experiment in a line: NVS_LGIC_bGABAR_Agonist: NovaScreen (NVS) Ligand-Gated Ion Channel Assay for bovine Gamma-Aminobutyric Acid Type A Receptor Agonist (GABAR Agonist) (AID 2283338). In a few lines:
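Radioligand binding to bovine cerebellar membranes in agonist format, read by filter-based scintillation counting after 1 h. Primary screen in duplicate at 25 uM, with actives followed in concentration series. Gain of signal versus DMSO.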

Test [6] concerns the target rat Peripheral-type Benzodiazepine Receptor (PBR), Tspo (gene 24230) (UniProt P16257). Kind of test: NVS_MP_rPBR: NovaScreen (NVS) Membrane Protein Assay for rat Peripheral-type Benzodiazepine Receptor (PBR) (AID 2283335). In a few lines:
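Single-concentration duplicate screening at 25 uM preceded concentration-series retesting of actives. Binding of a specific radioligand to rat kidney membrane PBR was read by filtration radiodetection after 1 h, with plate-wise positive and negative controls.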

Test [7] addresses rat Gamma-Aminobutyric Acid Type A Receptor, Non-Selective (GABAR-NonSelective), Gabra1 (gene 29705) (UniProt P62813). Kind of test: NVS_LGIC_rGABAR_NonSelective: NovaScreen (NVS) Ligand-Gated Ion Channel Assay for rat Gamma-Aminobutyric Acid Type A Receptor, Non-Selective (GABAR-NonSelective) (AID 2283326). In a few lines:
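Compounds were first screened in duplicate at 25 uM, with actives run as singleton concentration series (max 50 uM). Binding of a radioligand to rat whole-brain GABA-A preparation was measured by filtration and scintillation counting after 1 h, DMSO baseline.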

The target of test [8] is rat Oxytocin Receptor (OXT), Oxtr (gene 25342) (UniProt P70536). Kind of test: NVS_GPCR_rOXT: NovaScreen (NVS) G Protein-Coupled Receptor Assay for rat Oxytocin Receptor (OXT) (AID 2283330). In a few lines: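 Binding to rat uterine membrane receptor was followed by scintillation counting of filter-trapped radioligand after 1 h. A 25 uM duplicate single-point screen preceded concentration series with a top of 50 uM. Signal loss was analysed relative to DMSO.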
rat Oxytocin Receptor (OXT), Oxtr (gene 25342), sequence (P70536 whole entry, looked up): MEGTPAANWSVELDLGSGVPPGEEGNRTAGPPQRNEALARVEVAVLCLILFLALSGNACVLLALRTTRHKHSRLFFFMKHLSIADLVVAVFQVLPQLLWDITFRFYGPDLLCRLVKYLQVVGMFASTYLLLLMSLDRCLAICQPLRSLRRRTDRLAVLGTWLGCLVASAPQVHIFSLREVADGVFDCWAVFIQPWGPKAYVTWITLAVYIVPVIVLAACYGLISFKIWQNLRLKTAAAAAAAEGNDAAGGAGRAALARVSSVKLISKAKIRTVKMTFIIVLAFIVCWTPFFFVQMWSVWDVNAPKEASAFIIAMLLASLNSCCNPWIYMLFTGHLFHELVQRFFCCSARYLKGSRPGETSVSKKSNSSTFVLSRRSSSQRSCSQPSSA

Test [9] addresses human Peripheral-type Benzodiazepine Receptor (PBR), TSPO (gene 706) (UniProt P30536). Kind of test: NVS_MP_hPBR: NovaScreen (NVS) Membrane Protein Assay for human Peripheral-type Benzodiazepine Receptor (PBR) (AID 2283331).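 Note: hits reduce radioligand binding relative to DMSO baseline.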 In a few lines:
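Cell-free radioligand displacement, human colonic membranes, 1 h exposure. Filter radiodetection read-out. Single-concentration duplicates (25 uM), then concentration-response for actives; DMSO negative control.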

The target of test [10] is Voltage-gated inwardly rectifying potassium channel KCNH2 (Homo sapiens) (UniProt Q12809). The experiment in a line: NVS_IC_hKhERGCh: NovaScreen (NVS) Ion Channel Assay for human Potassium Channel ERG (KhERGCh) (AID 2283333). In a few lines: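 Membranes from CHO cells expressing human ERG; displacement of radioligand measured by filtration and scintillation after 0.75 h. Single-concentration duplicate screen at 25 uM, then concentration-response for actives; DMSO baseline.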
Voltage-gated inwardly rectifying potassium channel KCNH2 (Homo sapiens), sequence (Q12809 whole entry, looked up): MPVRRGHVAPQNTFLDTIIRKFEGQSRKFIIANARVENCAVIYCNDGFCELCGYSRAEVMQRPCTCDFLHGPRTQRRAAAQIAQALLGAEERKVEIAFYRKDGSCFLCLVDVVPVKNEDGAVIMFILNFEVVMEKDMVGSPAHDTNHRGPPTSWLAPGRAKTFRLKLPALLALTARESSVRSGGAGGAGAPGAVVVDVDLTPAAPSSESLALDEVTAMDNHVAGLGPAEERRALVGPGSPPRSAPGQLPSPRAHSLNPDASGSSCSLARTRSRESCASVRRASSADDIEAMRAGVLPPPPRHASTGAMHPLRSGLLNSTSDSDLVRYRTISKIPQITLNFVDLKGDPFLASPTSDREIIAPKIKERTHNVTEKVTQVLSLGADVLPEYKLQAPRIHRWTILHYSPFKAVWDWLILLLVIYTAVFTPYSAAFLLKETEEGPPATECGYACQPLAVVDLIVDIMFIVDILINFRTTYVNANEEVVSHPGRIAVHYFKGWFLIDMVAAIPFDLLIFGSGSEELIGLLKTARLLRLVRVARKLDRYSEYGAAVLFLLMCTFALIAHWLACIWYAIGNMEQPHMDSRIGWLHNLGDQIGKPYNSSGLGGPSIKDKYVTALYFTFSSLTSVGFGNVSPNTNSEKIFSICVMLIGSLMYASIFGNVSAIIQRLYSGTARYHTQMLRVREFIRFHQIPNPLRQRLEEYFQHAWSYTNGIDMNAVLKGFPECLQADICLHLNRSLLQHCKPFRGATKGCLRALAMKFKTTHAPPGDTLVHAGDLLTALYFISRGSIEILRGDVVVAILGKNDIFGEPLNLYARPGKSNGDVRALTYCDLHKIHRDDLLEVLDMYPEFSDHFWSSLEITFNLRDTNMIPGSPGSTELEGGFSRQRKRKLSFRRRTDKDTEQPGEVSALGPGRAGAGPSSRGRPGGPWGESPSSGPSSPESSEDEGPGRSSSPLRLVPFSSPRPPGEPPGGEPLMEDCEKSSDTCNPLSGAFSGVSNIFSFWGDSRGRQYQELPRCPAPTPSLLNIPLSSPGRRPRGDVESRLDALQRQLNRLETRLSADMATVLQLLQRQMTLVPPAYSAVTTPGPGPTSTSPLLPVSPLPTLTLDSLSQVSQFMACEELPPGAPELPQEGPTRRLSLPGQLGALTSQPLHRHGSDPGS

Test [11] can be described thus: NVS_IC_rCaBTZCHL: NovaScreen (NVS) Ion Channel Assay for Calcium Channel, Type L, Benzothiazepine Site (CaBTZCHL) (AID 2283337). In a few lines:
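Benzothiazepine-site binding was assessed in a tissue-derived, cell-free rat cortical membrane system. After 1.5 h exposure, radioactivity retained on filters was quantified by scintillation; positive and negative controls accompanied every plate.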

In test [12] the target is human Constitutive Androstane Receptor (CAR), NR1I3 (gene 9970) (UniProt Q14994). Kind of test: NVS_NR_hCAR_Agonist: NovaScreen (NVS) Nuclear Receptor Binding Assay for human Constitutive Androstane Receptor Agonism (CAR) (AID 2283328). In a few lines: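 Actives from a 25 uM duplicate screen were retested in singleton concentration series to 50 uM max. Biochemical TR-FRET assay on extracted CAR protein measured 1 h post-dose, with signal increase over DMSO control.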
human Constitutive Androstane Receptor (CAR), NR1I3 (gene 9970), sequence (Q14994 whole entry, looked up): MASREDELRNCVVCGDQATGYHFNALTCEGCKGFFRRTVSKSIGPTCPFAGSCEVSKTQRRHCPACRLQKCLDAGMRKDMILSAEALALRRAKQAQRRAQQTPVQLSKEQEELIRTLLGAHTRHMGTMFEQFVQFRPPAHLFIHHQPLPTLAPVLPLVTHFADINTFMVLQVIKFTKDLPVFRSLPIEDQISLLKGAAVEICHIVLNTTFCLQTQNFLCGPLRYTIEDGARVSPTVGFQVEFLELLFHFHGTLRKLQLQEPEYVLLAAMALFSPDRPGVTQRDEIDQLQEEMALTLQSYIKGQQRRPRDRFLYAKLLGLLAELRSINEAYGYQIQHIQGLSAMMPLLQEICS

The target in test [13] is bovine Gamma-Aminobutyric Acid Type A Receptor BDZ, alpha 5 site (GABARa5), GABRA5 (gene 523515) (UniProt Q08E50). The experiment in a line: NVS_LGIC_bGABARa5: NovaScreen (NVS) Ligand-Gated Ion Channel Assay for bovine Gamma-Aminobutyric Acid Type A Receptor BDZ, alpha 5 site (GABARa5) (AID 2283323). In a few lines:
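Tested first in duplicate at a single 25 uM, with hits re-run in concentration series to a 50 uM maximum. Bovine hippocampal membranes; specific radioligand displacement measured by filter scintillation counting 1 hr post-dose.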

Test [14] deals with rat Gamma-Aminobutyric Acid Type A Receptor BDZ, alpha 6 site (GABARa6), Gabra6 (gene 29708) (UniProt P30191). Kind of test: NVS_LGIC_rGABARa6: NovaScreen (NVS) Ligand-Gated Ion Channel Assay for rat Gamma-Aminobutyric Acid Type A Receptor BDZ, alpha 6 site (GABARa6) (AID 2283339). In a few lines: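 Actives from a 25 uM duplicate screen were retested in concentration series (max 50 uM). Specific radioligand displacement from rat cerebellar membranes was counted by filter-based scintillation at 1 h; DMSO served as baseline.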

The target in test [15] is rat Thyrotropin Releasing Hormone Receptor (TRH), Trhr (gene 25570) (UniProt Q01717). The experiment in a line: NVS_GPCR_rTRH: NovaScreen (NVS) G Protein-Coupled Receptor Assay for rat Thyrotropin Releasing Hormone Receptor (TRH) (AID 2283329).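 Note: hit means lower bound tracer signal versus DMSO baseline.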 In a few lines:
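Rat forebrain membranes; radioligand displacement at TRH receptor by filter-based scintillation counting, read 4 h after dosing. Duplicate single-point screen at 25 uM, actives rerun in concentration series; loss of signal relative to DMSO.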

A short description of test [16]: NVS_IC_rCaDHPRCh_L: NovaScreen (NVS) Ion Channel Assay for rat Calcium Channel, Type L, Dihydropyridine Site (CaDHPRCh_L) (AID 2283320). In a few lines: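 Rat cortex membrane preparation; dihydropyridine-site radioligand displacement read 1 h post-dose by filtration and scintillation. Primary single-point screen 25 uM in duplicate, then concentration series to 50 uM maximum; DMSO as negative control.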

In test [17] the target is rat Glycine Receptor, Strychnine-sensitive (GlyRStrySens), Glra1 (gene 25674) (UniProt P07727). Kind of test: NVS_LGIC_rGlyRStrySens: NovaScreen (NVS) Ligand-Gated Ion Channel Assay for rat Glycine Receptor, Strychnine-sensitive (GlyRStrySens) (AID 2283341). In a few lines:
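Radioligand displacement on rat spinal cord membranes, 1 hr, filter scintillation read-out. Single-concentration duplicate screen at 25 uM; chemicals meeting threshold (e.g., 30% inhibition) rerun in concentration-response up to 50 uM. Loss of binding fitted versus DMSO.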

Results filed as inconclusive are left out. Calls of active or inactive are those of the source. Rule for the calls: active = hit-call score of the fitted dose curve at least 0.9, where 1 is the maximum; inconclusive = response in the unintended direction; inactive = score below 0.9.

human Serotonin, 5-Hydroxytryptamine Receptor 3 (5HT3), HTR3A (gene 3359), sequence (P46098 whole entry, looked up): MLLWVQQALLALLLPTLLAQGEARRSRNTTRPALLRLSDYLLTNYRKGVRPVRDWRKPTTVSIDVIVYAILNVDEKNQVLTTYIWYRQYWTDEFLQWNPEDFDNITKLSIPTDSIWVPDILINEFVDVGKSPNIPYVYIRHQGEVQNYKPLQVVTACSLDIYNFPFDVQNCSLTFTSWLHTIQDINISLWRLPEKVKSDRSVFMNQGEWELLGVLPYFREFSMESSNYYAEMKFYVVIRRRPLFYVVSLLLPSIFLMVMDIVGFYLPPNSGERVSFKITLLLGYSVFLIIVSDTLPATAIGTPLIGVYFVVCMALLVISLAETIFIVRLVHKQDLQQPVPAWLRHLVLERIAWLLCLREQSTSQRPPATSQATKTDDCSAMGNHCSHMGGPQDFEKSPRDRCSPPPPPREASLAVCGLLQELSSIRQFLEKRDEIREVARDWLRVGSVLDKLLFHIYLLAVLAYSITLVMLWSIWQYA
Small conductance calcium-activated potassium channel protein 1 (Rattus norvegicus), sequence (P70606 whole entry, looked up): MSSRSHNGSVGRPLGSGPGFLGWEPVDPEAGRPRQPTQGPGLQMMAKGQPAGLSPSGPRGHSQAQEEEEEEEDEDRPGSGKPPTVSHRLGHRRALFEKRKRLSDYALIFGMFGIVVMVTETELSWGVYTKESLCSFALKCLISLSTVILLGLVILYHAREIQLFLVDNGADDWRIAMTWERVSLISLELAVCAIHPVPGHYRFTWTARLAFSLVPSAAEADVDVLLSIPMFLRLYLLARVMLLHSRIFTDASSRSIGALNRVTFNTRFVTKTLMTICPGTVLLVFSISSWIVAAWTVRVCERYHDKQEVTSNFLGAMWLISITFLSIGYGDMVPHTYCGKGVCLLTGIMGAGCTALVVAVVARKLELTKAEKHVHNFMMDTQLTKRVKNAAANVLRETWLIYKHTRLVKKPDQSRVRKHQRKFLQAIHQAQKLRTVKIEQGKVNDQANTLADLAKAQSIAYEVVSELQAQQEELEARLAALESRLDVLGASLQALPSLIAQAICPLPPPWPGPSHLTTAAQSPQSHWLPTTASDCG
rat Gamma-Aminobutyric Acid Type A Receptor, Non-Selective (GABAR-NonSelective), Gabra1 (gene 29705), sequence (P62813 whole entry, looked up): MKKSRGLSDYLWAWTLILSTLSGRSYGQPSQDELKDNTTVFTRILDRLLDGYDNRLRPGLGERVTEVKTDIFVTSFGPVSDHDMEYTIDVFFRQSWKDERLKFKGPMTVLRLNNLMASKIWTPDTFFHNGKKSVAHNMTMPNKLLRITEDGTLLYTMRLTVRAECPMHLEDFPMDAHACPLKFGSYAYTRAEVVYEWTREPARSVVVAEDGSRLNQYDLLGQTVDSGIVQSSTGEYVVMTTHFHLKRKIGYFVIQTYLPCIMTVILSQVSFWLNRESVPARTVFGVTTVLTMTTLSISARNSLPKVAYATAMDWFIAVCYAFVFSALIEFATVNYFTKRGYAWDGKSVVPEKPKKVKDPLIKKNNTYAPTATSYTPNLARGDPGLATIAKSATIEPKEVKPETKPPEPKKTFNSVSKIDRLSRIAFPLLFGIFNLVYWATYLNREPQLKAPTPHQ
rat Peripheral-type Benzodiazepine Receptor (PBR), Tspo (gene 24230), sequence (P16257 whole entry, looked up): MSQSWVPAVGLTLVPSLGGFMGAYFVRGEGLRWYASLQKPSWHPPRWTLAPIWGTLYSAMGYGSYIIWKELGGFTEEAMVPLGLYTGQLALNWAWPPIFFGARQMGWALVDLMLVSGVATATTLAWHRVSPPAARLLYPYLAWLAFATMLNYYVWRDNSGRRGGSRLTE
bovine Gamma-Aminobutyric Acid Type A Receptor Agonist (GABAR Agonist), GABRA1 (gene 780973), sequence (P08219 whole entry, looked up): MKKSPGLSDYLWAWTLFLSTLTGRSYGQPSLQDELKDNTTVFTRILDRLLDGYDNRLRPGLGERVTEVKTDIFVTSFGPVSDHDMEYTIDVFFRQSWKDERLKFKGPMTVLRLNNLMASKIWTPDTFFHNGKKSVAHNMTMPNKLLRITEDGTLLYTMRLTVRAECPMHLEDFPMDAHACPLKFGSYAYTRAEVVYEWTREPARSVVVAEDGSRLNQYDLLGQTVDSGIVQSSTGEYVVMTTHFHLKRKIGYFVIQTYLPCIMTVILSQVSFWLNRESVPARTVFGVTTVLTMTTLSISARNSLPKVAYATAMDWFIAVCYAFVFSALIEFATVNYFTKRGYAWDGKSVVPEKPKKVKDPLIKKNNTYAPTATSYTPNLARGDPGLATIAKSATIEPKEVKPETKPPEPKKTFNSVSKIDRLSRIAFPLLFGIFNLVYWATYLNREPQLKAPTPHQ
human Peripheral-type Benzodiazepine Receptor (PBR), TSPO (gene 706), sequence (P30536 whole entry, looked up): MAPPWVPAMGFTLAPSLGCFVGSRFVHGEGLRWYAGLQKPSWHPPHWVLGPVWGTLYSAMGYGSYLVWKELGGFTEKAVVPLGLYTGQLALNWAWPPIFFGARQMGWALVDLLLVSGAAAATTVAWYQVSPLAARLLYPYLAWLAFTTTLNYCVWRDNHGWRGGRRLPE
bovine Gamma-Aminobutyric Acid Type A Receptor BDZ, alpha 1 site (GABARa1), GABRA1 (gene 780973), sequence (P08219 whole entry, looked up): as the sequence (P08219 whole entry, looked up) above

Turning to `O=C(Oc1ccc(Br)cc1)N1CCN2CCC1CC2`, the result in [1] and in test [4] was inactive. In addition, the AC50 – broadly, the concentration at which the activity in the assay is half-maximal – was 8.18 µM (active) in [2], 12.5 µM (active) in [3] and 25 µM (active) in test [5].

As to `c1ccc(N=Nc2ccccc2)cc1`, the compound was classed as inactive in test [3].

As to `CCCCOC(=O)c1ccccc1C(=O)OCc1ccccc1`, the outcome in [6] and in test [5] was inactive.

Regarding `CCCCCCCCCCCCCN1CC(C)OC(C)C1` (stereo not given), the outcome in test [2] and in test [5] was inactive.

As for `O=C(N[C@H](c1ccccc1)[C@@H]1CN2CCC1CC2)c1c(Cl)ccc(C(F)(F)F)c1Cl`, the AC50 in test [2] was 0.113 µM (active); in test [7], 0.238 µM (active); in test [11] it was 3.07 µM (active). Also, the compound was called inactive in test [8], in [9], in test [10], in [6] and in test [4].

As to `Cc1cccc(N)c1N`, the call in test [3] was inactive.

In the case of `O=C(Nc1ccccc1)c1ccccc1I`, the AC50 was 1.46 µM (active) in test [9] and 1.61 µM (active) in test [6].

In the case of `CCCSC(=O)N(CCC)CCC`, the outcome in test [12] was inactive.

`CC(C)(O)c1cnn2c(-c3ccc(F)c(-c4c(F)cccc4C#N)c3)cnc2n1`: the compound was called inactive in test [1], in test [7], in [5] and in test [14]. The AC50 in test [13] is 0.00229 µM (active).

For `Cc1ccc(N=C=O)cc1N=C=O`, the concentration at half-maximal activity (AC50) in test [9] is 4.24 µM (active).

In the case of `CN(C)c1ccc(C(=O)c2ccc(N(C)C)cc2)cc1`, the AC50 in [9] is 10.2 µM (active). In [6], the compound was called inactive.

For `OCCCBr`, in [15], the compound was called inactive.

`O=C(O)C1C2CCC(O2)C1C(=O)O` (stereo not given): the AC50 in test [7] is 2.14 µM (active).

As for `CCCCCOC(=O)c1ccccc1C(=O)OCCCCC`, the compound was classed as inactive in [2].

Take `C[N+](C)(C)CC1CO1` (stereo not given): in test [4], the outcome was inactive.

As to `CC(C)(C)C(O)(CCc1ccc(Cl)cc1)Cn1cncn1` (stereo not given), the AC50 is 25 µM (active) in test [2], 6.45 µM (active) in test [6] and 16 µM (active) in test [11]. Further, the outcome in [10] was inactive.

`CCOC(=O)[C@]1(c2ccccc2)Oc2ccccc2[C@@H]1N`: the AC50 in test [16] was 6.77 µM (active); in test [2] it was 2.3 µM (active); in [7], 1.08 µM (active); in test [10] it was 1.44 µM (active); in test [11] it was 7.25 µM (active); in test [17] it was 25 µM (active).

Turning to `COP(=S)(OC)SCN1C(=O)c2ccccc2C1=O`, the result in test [2] was inactive. The AC50 in test [6] was 11.3 µM (active).

Consider `Cc1cc(N=Nc2ccccc2C)ccc1N`, for which, in [12], the compound was classed as inactive. The AC50 was 36.2 µM (active) in test [9] and 14 µM (active) in [6].

Turning to `c1ccc2c(c1)-c1cccc3cccc-2c13`, the compound was called inactive in [12].

(Values after PubChem BioAssay (EPA / NIEHS).)
